Activity calls are given as the source filed them.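 How the source made its calls: active means z-score of at least 1.8 in each of two replicates, scored against plate mean and spread of sample wells; inactive means the rest.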

Among the data in PubChem BioAssay are z-score values, retold here.

A short description of this experiment: viability rescue of complex I mutant cybrids, primary screen, cell-based, galactose medium, ATP luminescence (AID 1645843).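 Further: positive z means more ATP and so rescue of galactose-driven cybrid death.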 Particulars: complex I mutant cybrid cells, 72 h, stronger effect = higher value.
For the compound `Cn1ncc2[nH]c(-c3cc(F)ccc3-n3cccn3)nc21`, the z-score was -0.56 (inactive).
For `C=C1C2(C(=O)N3CCC(c4ccc(F)cc4)C3)CCC(C2)C1(C)C` (stereo not given), the z-score was 0.91 (inactive).
As for `Cc1nsc(NC(=O)N2CCCN(c3ccc(F)cc3)CC2)n1`, the z-score was -0.27 (inactive).
For `Cc1ccc2c(C(=O)N3CCCC(C#N)C3)cc(-c3cnn(C(C)C)c3)nc2c1` (stereo not given), the z-score was -0.52 (inactive).
As for `CCCc1cc(C(=O)N2CCCC(Cn3cc(CC(C)C)nn3)C2)n[nH]1` (stereo not given), the z-score is 1.21 (inactive).
For the compound `CCCC(NC(=O)c1cc(C)oc1C)c1ccccc1` (stereo not given), the z-score is -0.63 (inactive).
For the compound `COc1ccc(-c2noc(C3CC(C(C)C)=NO3)n2)c(OC)c1` (stereo not given), the z-score was -0.525 (inactive).
With `O=C1NCCN(C(=O)c2ccccc2)C1Cc1ccccc1` (stereo not given) the figure was -0.54 (inactive).
In the case of `CCn1ncc(NC(=O)Cn2cc(C)c(-c3ccc(Cl)s3)n2)n1`, the z-score is -0.01 (inactive).
With `O=C(C1CCCCCC1)N1CCC(n2cc(-c3ccsc3)nn2)CC1`, the z-score was -0.215 (inactive).
Regarding `CCCN1CCC(N2CCC(n3cc(-c4ccccc4)nn3)CC2)CC1`, the z-score is 0.325 (inactive).
In the case of `Cc1nnc(NC(=O)N2CCCN(c3ccncc3C)CC2)s1`, the z-score is -0.57 (inactive).
In the case of `CC(O)Cc1cn(CC2CCN(C(=O)C3CCCCCC3)CC2)nn1` (stereo not given), the z-score was -0.51 (inactive).
`Cc1cc(C)c(CNC(C)CCCC(C)(C)O)c(C)c1CO` (stereo not given): the z-score is 0.19 (inactive).
Under `Cc1ccc(-c2ccn(CC(=O)Nc3nn(C)c4ccccc34)n2)s1` stands 2.7 (active); under `CCOC(=O)c1ccc(N2CCC(c3ccc(F)cc3)C2)nc1` (stereo not given), 0.975 (inactive); under `COc1ccccc1OC(C)c1nc(Cc2cccc(C(F)(F)F)c2)no1` (stereo not given), 0.51 (inactive).
With `CC1CCc2c(sc3ncn(Cc4noc(C(C)C)n4)c(=O)c23)C1` (stereo not given), the z-score was -0.525 (inactive).
`Cc1ccn(CCN2CCC(Oc3cccc(Cl)c3)CC2)n1`: the z-score is 0.135 (inactive).
On to `CCCn1nc(NC(=O)Cn2ccc(-c3ccc(F)cc3)n2)c2ccccc21`, for which the z-score is -1.28 (inactive).
With `COc1cc(-c2cccc(C)c2C)nc(N)n1`, the z-score was -0.335 (inactive).
Turning to `c1ccc(Cn2ccnc2CNc2ncnc3nc[nH]c23)cc1`, the z-score is -0.435 (inactive).
For `CCCC1CCCN1Cc1ccccc1OC1(C(=O)O)CCCC1` (stereo not given), the z-score was -0.265 (inactive).
`COc1cccc(CC(=O)NCc2ccc(Cl)s2)c1`: the z-score is -0.145 (inactive).
Consider `CCCn1nc(NC(=O)Cn2ccc(-c3ccccc3F)n2)c2ccccc21`, for which the z-score is -1.28 (inactive).
Take `Cc1ccc2nc(-c3cnc(CCC(C)C)nc3)c(C)c(C(=O)N(C)C)c2c1`: the z-score is -0.51 (inactive).
As for `CCCCC(CC)CN1CCc2[nH]nc(C3CC3)c2C1` (stereo not given), the z-score was -0.03 (inactive).
Consider `CC1CCCN1C(=O)c1cc(-c2cnn(C(C)C)c2)nc2cc(F)ccc12` (stereo not given), for which the z-score is -0.72 (inactive).
Turning to `O=C(c1ccc(-n2ccnc2)cc1)N1CCc2[nH]nc(-c3ccccc3)c2C1`, the z-score was -1 (inactive).
As for `O=C(CCC1CC1)Nc1ccnn1C1CCCCC1`, the z-score is 0.01 (inactive).
In the case of `CC1CCCCN1Cc1ccc(-c2nc(CCn3cccn3)cc(=O)[nH]2)cc1` (stereo not given), the z-score is -0.245 (inactive).
`CCc1noc(CN(C(=O)c2ccccc2-n2cccn2)C(C)C)n1`: the z-score is -0.655 (inactive).
In the case of `CCn1ncc2[nH]c(-c3cc(F)ccc3-n3cccn3)nc21`, the z-score was -0.185 (inactive).
Consider `COc1ccc(CN2CCN(c3nccc(-c4c(C)nn(C)c4C)n3)CC2=O)cc1`, for which the z-score was 1.14 (inactive).
On to `Cc1nc(CN(C)C2CCN(c3ccc(-n4cccn4)cc3)CC2)cs1`, for which the z-score is 0.655 (inactive).
As for `Cc1nsc(NC(=O)N2CCCCC2c2cccc(F)c2)n1` (stereo not given), the z-score is -0.55 (inactive).
In the case of `O=c1c2sc(-c3ccc(F)cc3)cc2ncn1Cc1nc2ccccc2[nH]1`, the z-score was 0.44 (inactive).
With `Cc1nn(C)cc1-c1ccnc(NCCc2nc(-c3ccccn3)no2)n1`, the z-score was -0.82 (inactive).
In the case of `CC(O)c1cn(CC2CCN(C(=O)CC3CCCCCC3)CC2)nn1` (stereo not given), the z-score is -0.54 (inactive).
As for `C=C1C2(C(=O)N3CCC(c4ccccc4F)C3)CCC(C2)C1(C)C` (stereo not given), the z-score is 1.09 (inactive).
